From PubChem BioAssay
An excerpt weighted towards active compounds, which were near 9.9% of everything screened.
IL1B secr inh: qHTS for Inhibitors of Inflammasome Signaling: IL-1-beta AlphaLISA Primary Screen | actives 4.7% (n = 360,000) | activity change, % at 57.5 µM | AID 743279, 2014 | THP-1 LPS/ATP IL-1B secretion, AlphaLISA, 16 h; hits give low values; in the data active = activity change below about -50%; inconclusive = mostly about -30% to -49%
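Secreted IL-1B measured by AlphaLISA bead assay after 16 h compound exposure of THP-1 cells; compounds (final up to 57.5 uM) added 1 h before LPS (250 ng/mL) and ATP (1.25 mM) stimulation; lower signal means less secretion.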
MCF10A rerep: A quantitative high throughput screen for small molecules that induce DNA re-replication in MCF 10a normal breast cells; MCF 10A DNA re-replication, Hoechst nuclear intensity, 48 h; Potency, µM (series often up to 46.1 µM), actives largely listed as activators; actives 2.9% (n = 350,000); also: nearly all actives have a fitted effect of over 50% in size
KB-3-1 cytotox: qHTS assay for MDR1-selective chemotherapeutics: Primary screen using the parental adenocarcinoma cell KB-3-1. KB-3-1 viability, CellTiter-Glo ATP luminescence, 72 h. Potency, µM (series often up to 46.1 µM), most hits filed as cytotoxic. actives 1.4% (n = 400,000); also: nearly all actives have a fitted effect of over 60% in size
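Cytotoxicity measured as CellTiter-Glo luminescence after 72 h at 37 C. Compound titrations were pinned onto drug-naive KB-3-1 parental adenocarcinoma cells grown in DMEM with 10% FBS, and normalized data fitted to concentration-response curves.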
KB-V1 MDR tox: qHTS assay for MDR1-selective chemotherapeutics: Primary screen using the drug-selected MDR subline cells KB-V1; KB-V1 MDR cells viability, CellTiter-Glo, 72 h; Potency, µM (highest dose often 46.1 µM), actives largely listed as cytotoxic; actives 3.4% (n = 400,000); also: nearly all actives have a fitted effect of over 60% in size
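In this primary screen, KB-V1 cells overexpressing P-gp are incubated with library compounds (lowest to highest concentration) for 72 h at 37 degrees C before a luminescent ATP viability read.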
SW480 rerep: A quantitative high throughput screen for small molecules that induce DNA re-replication in SW480 colon adenocarcinoma cells. Potency, µM (top dose mostly 46.1 µM), usual class: activators. SW480 DNA re-replication, Hoechst DNA content imaging, 48 h. actives 1.8% (n = 340,000). AID 624297, 2012; also: nearly all actives have a fitted effect of over 55% in size
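Treated cells incubate 48 hr (37 C, 5% CO2), are stained 40 min with Hoechst, and nuclear fluorescence is enumerated; a rise in nuclei with high DNA signal marks re-replication.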
Each line names hits and unclear results; the compound was inactive in the other large screens. Unless noted, calls follow the shape of the dose curve; as a rule, active = well fitted curve in the direction sought with a large enough effect; inconclusive = small, poorly fitted or top-dose-only effect, or another doubt; inactive = no such curve, though single readings can be large; an effect the other way counts as inactive or inconclusive.

O=C(NC12CC3CC(CC(C3)C1)C2)N1CCN(C(=O)c2ccco2)CC1	none
Cc1ccc2nc(/C(C#N)=C/c3ccccc3C(=O)O)[nH]c2c1	MCF10A rerep inconclusive
CC(C)Cn1c(N)c(C(=O)NCC2CCCO2)c2nc3ccccc3nc21 (stereo unspecified)	IL1B secr inh -80, MCF10A rerep 2.1µM, KB-V1 MDR tox inconclusive, SW480 rerep inconclusive
CCOc1ccc(C(C(=O)NC(C)(C)C)N(CCOC)C(=O)CCC(=O)Nc2ccccn2)cc1 (stereo unspecified)	KB-V1 MDR tox inconclusive
O=C(NCCc1c[nH]c2ccccc12)C(=O)NCC1OCCCN1S(=O)(=O)c1cc(F)ccc1F (stereo unspecified)	none
CC(C)c1cccc(C(C)C)c1NC(=O)CNCc1ccccc1F	none
COC(=O)c1ccccc1NC(=O)CN1CCC(n2nnc3cc(C(F)(F)F)ccc32)CC1	MCF10A rerep inconclusive, KB-3-1 cytotox inconclusive, KB-V1 MDR tox 4.1µM
CC(=O)Nc1ccc(S(=O)(=O)NCc2ccncc2)cc1	none
CCOc1cc(CN2CCN(CCc3ccccc3)C(CCO)C2)ccc1OC (stereo unspecified)	IL1B secr inh -68.9, KB-V1 MDR tox inconclusive, SW480 rerep inconclusive
Cc1ccc(C2C(C#N)=C(N)Oc3cc4c(cc32)OCO4)cc1 (stereo unspecified)	MCF10A rerep inconclusive, KB-3-1 cytotox inconclusive, KB-V1 MDR tox inconclusive, SW480 rerep inconclusive
CC(=O)c1ccc(NC(=O)Nc2ccncc2)cc1	none
Cn1c(Cl)c(C(=O)Nc2ccccc2)c2ccccc21	none
O=C(Cn1cnc(S(=O)(=O)N2CCCC2)c1)Nc1cccc(F)c1	KB-V1 MDR tox inconclusive
O=C(CN(C(=O)c1csnn1)c1ccc2c(c1)OCCO2)NCc1ccccc1	none
CN(C)/C=C/c1c([N+](=O)[O-])c2ccc(O)cc2n1-c1ccccc1	IL1B secr inh -85.7, MCF10A rerep inconclusive, SW480 rerep inconclusive
Cc1[nH]n(-c2ccccc2)c(=O)c1C=Nc1cccc2cccnc12	KB-3-1 cytotox inconclusive, KB-V1 MDR tox 18µM, SW480 rerep inconclusive
CC(=O)NC(c1cccs1)c1cc(F)c2cccnc2c1O (stereo unspecified)	KB-3-1 cytotox 10.3µM, SW480 rerep inconclusive (no result: IL1B secr inh)
O=[N+]([O-])c1c(C(Cl)Cl)nn(-c2ccccc2)c1N1CCOCC1	IL1B secr inh -80.6, SW480 rerep inconclusive
CCN(C(=O)c1oc2ccc(S(=O)(=O)N3CCCCCC3)cc2c1C)c1ccccc1	KB-3-1 cytotox 26µM (no result: IL1B secr inh, MCF10A rerep, SW480 rerep)
Cc1cnc(NC(=O)c2ccc3c(c2)OCCO3)s1	MCF10A rerep 2.91µM, KB-3-1 cytotox 5.8µM, KB-V1 MDR tox inconclusive, SW480 rerep 4.11µM
COc1ccccc1C(CC(=O)c1ccccc1)C(=O)c1ccccc1 (stereo unspecified)	KB-3-1 cytotox inconclusive, KB-V1 MDR tox inconclusive (no result: MCF10A rerep, SW480 rerep)
CSc1ccc(/C=C/C(=O)c2ccc(NC(=O)Cc3ccccc3)cc2)cc1	MCF10A rerep inconclusive, KB-V1 MDR tox inconclusive, SW480 rerep 18µM
NS(=O)(=O)c1ccc(Nc2nc(-c3cccnc3)cs2)cc1	MCF10A rerep inconclusive, SW480 rerep inconclusive
Oc1c(Cl)cc(Cl)cc1CNc1nc2ccccc2[nH]1	IL1B secr inh -84, MCF10A rerep inconclusive
Cc1ccc(S(=O)(=O)N2C[C@]3(O)C[C@@H]4C(=O)N(c5ccccc5)C(=O)[C@@H]4C[C@]3(OC(=O)Nc3cccs3)C2)cc1	none (no result: MCF10A rerep, SW480 rerep)
CCN(CC)CCNC(=O)c1ccc(NC(=O)c2ccc3c(c2)CCC3)cc1	SW480 rerep 18.4µM
C[C@@H]1CN([C@@H](C)CO)S(=O)(=O)c2ccc(Br)cc2O[C@H]1CN(C)C(=O)Nc1ccc(C(F)(F)F)cc1	KB-3-1 cytotox inconclusive (no result: MCF10A rerep, SW480 rerep)
Cc1n[nH]c(=S)n1/N=C/c1cccc(OCc2ccccc2)c1	MCF10A rerep inconclusive
NC(=S)N/N=C/c1c(O)ccc2ccccc12	MCF10A rerep inconclusive, KB-3-1 cytotox 1.6µM, KB-V1 MDR tox inconclusive, SW480 rerep inconclusive
CCN(CC)S(=O)(=O)c1ccc2c(c1)N(CC(=O)N(C)Cc1ccccc1)C(=O)CO2	none (no result: IL1B secr inh, MCF10A rerep, SW480 rerep)
C=C(C)COc1ccc(-c2[nH]ncc2-c2ccc(OC)c(OC)c2)c(O)c1	MCF10A rerep 5.17µM, KB-3-1 cytotox 1.64µM, KB-V1 MDR tox 1.3µM, SW480 rerep 2.91µM
COc1ccc(/C=N/Nc2cc(N(C)C)nc(N(C)C)n2)cc1	IL1B secr inh -74.9, MCF10A rerep inconclusive, KB-3-1 cytotox inconclusive, KB-V1 MDR tox inconclusive, SW480 rerep inconclusive
COc1ccc(-c2cc(C(F)(F)F)nc(SCC(=O)N(C)Cc3cn(C)nc3C)n2)cc1OC	MCF10A rerep inconclusive, KB-3-1 cytotox inconclusive, KB-V1 MDR tox 18µM
Cn1c(=O)c2c([nH]c(=O)n2Cc2ccc(Cl)cc2Cl)n(C)c1=O	none (no result: IL1B secr inh, MCF10A rerep, SW480 rerep)
